Data from PubChem BioAssay (EPA / NIEHS).
Some compounds were tested as several samples or in several runs, with calls that do not always agree. Calls of active or inactive are those of the source. How the source made its calls: active means hit-call score of the fitted dose curve at least 0.9, where 1 is the maximum; inactive means score below 0.9.

These molecules were tested against Transcriptional activator Myb (Homo sapiens) (UniProt P10242) (assay: ATG_Myb_CIS: Attagene CIS-FACTORIAL HepG2 Assay for human Myeloblastosis (Myb) Proto-Oncogene Transcription Factor (AID 2282986)). Conditions: HepG2 Attagene CIS-FACTORIAL Myb reporter transcription; actives raise or lower the signal.
Method: ATG_CIS is a cell-based, multiplexed-readout assay that uses HepG2, a human liver cell line, with measurements taken at 24 hours after chemical dosing in a 24-well plate.ATG_Myb_CIS is one of 52 assay component(s) measured or calculated from the ATG_CIS assay. It is designed to make measurements of mRNA induction, a form of inducible reporter, as detected with fluorescence intensity signals by Reverse transcription polymerase chain reaction (RT-PCR) and Capillary electrophoresis technology.Data from the assay component ATG_Myb_CIS was analyzed into 1 assay endpoint. This assay endpoint, ATG_Myb_CIS, was analyzed with bidirectional fitting relative to DMSO as the negative control and baseline of activity. Using a type of inducible reporter, measures of mRNA for gain or loss-of-signal activity can be used to understand the reporter gene at the transcription factor-level as they relate to the gene MYB. Furthermore, this assay endpoint can be referred to as a primary readout, because this assay has produced multiple assay endpoints where this one serves a reporter gene function. To generalize the intended target to other relatable targets, this assay endpoint is annotated to the dna binding intended target family, where the subfamily is MYB proteins.
Human liver HepG2 cells are transiently transfected with multiple reporter transcription units (MRTUs) in 6-well plates using FuGene 6 reagent (Roche; 3 ml FuGene/1 mg DNA). The MRTU constructs are regulated by a cis-regulating element (promoter). […] A major difference between the CIS and TRANS system is that in CIS activities of endogenous TFs are measured, whereas the TRANS assay evaluates changes in activities of exogenous, chimeric NR-Gal4 proteins. […] At the end of 24 hour incubation, total RNA was isolated using TriZol reagent (Invitrogen). The isolated RNA is then reverse-transcribed using oligo(dT) primer and Mo-MLV reverse transcriptase (Invitrogen) with DNAse I (Ambion) treatment for 30 min. The one-tenth of the produced cDNA was amplified by PCR using Taq DNA polymerase (Invitrogen) and two reporter sequence-specific primers. The PCR products were fluorescently labeled by primer extension with 6-arboxyfluorescein (6-FAM) 5'-labeled reporter sequence-specific primer (2 min at 95 C, 20 s at 68 C and 10 min at 72 C) and these products were digested with 5U of HpaI (New England Biolabs) for 2h at 37 C. The fragments were purified using Qiaquick PCR columns (Qiagen), analyzed on an ABI 3130xL genetic analyzer (Applied Biosystems) with peak positions identified by using a set of X-rhodamine (ROX)-labeled MapMarker1000 molecular weight standards (BioVentures). The raw capillary electrophoresis data was processed using Attagraph software (Attagene).

Transcriptional activator Myb (Homo sapiens), sequence (P10242 whole entry, looked up): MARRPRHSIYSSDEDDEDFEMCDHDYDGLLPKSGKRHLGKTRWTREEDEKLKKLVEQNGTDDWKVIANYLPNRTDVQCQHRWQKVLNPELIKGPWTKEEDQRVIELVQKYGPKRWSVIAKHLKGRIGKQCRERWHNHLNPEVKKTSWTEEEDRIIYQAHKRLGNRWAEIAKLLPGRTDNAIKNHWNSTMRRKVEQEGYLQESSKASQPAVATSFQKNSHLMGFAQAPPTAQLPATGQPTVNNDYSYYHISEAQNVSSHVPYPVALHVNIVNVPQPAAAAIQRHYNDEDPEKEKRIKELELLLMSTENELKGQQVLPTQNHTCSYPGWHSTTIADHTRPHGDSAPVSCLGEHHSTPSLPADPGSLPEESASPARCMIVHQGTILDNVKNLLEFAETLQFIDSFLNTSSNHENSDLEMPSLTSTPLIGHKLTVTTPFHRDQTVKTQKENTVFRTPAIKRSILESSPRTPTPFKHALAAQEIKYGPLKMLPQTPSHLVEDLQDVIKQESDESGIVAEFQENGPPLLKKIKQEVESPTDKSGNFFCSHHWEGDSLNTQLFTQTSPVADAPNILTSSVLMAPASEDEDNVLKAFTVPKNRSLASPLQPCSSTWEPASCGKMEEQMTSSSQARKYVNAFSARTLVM

SMILES | outcome | AC50
CN(C)c1ccc(N=O)cc1 | inactive | 
COc1ccc([N+](=O)[O-])cc1O | inactive | 
CC(C)[N+](=O)[O-] | inactive | 
O=C(NC(=O)c1c(F)cccc1F)Nc1cc(Cl)c(OC(F)(F)C(F)C(F)(F)F)cc1Cl (stereo not given) | inactive | 
OC(Cc1ccccc1Cl)(Cn1[nH]cnc1=S)C1(Cl)CC1 (stereo not given) | inactive | 
CCCCOC(C)=O | inactive | 100 µM (active)
Clc1cccc(Cl)c1Cl | inactive | 
CN(C1CCCCC1)C1CCCCC1 | inactive | 
Cc1c([N+](=O)[O-])c(C)c([N+](=O)[O-])c(C(C)(C)C)c1[N+](=O)[O-] | inactive | 
O=c1[nH]c(=O)n(Cl)c(=O)n1Cl | inactive | 
CCNc1nc(NCC)nc(SC)n1 | inactive | 
CC1(C)[C@H](C(=O)O[C@H](C#N)c2cccc(Oc3ccccc3)c2)[C@@H]1/C=C(\Cl)C(F)(F)F | inactive | 
CCCCCCCCCCCCOS(=O)(=O)O | inactive | 
Oc1cccc(-c2ccccc2)c1 | inactive | 
CCOP(=O)(OCC)SCCSCC | inactive | 
O=S(=O)(F)C(F)(F)C(F)(F)C(F)(F)C(F)(F)F | inactive | 
[F][Sn]([c]1ccccc1)([c]1ccccc1)[c]1ccccc1 |  | 2.24 µM (active)
CCCSP(=S)(OCC)Oc1ccc(Cl)cc1Cl (stereo not given) | inactive | 
CCN(CC)C(=O)C(Cl)=C(C)OP(=O)(OC)OC | inactive | 
ClCCCCl | inactive | 

SMILES | outcome | AC50
Nc1nc(N)nc(Cl)n1 | inactive | 
O=[N+]([O-])c1c2ccccc2cc2ccccc12 | inactive | 
COC(F)(C(F)(F)C(F)(F)F)C(F)(C(F)(F)F)C(F)(F)F (stereo not given) | inactive | 
Brc1c(Br)c(Br)c(Oc2c(Br)c(Br)c(Br)c(Br)c2Br)c(Br)c1Br | inactive | 
Oc1cc(Cl)c(Cl)cc1Cl | inactive | 
O=NN1CCCCCCC1 | inactive | 
O=[N+]([O-])c1ccc(Nc2ccccc2)cc1 | inactive | 
Cc1cc(C)cc(C)c1 | inactive | 
Fc1cccc(Cl)c1CCl | inactive | 
CC(=O)C(F)(F)C(F)(F)F | inactive | 
N#Cc1ccccc1Cl | inactive | 
CCOP(=S)(OCC)SCS(=O)(=O)C(C)(C)C | inactive | 
CCCCC(CC)COC(=O)Cl (stereo not given) | inactive | 
Cc1cc(Cl)ccc1OC(C)C(=O)O (stereo not given) | inactive | 
CCOC(=O)CC(=O)CCl | inactive | 
Cc1ccc(OP(=O)(Oc2ccc(C)cc2C)Oc2ccc(C)cc2C)c(C)c1 | inactive | 
CNC(=O)N(C)c1nc2ccccc2s1 | inactive | 
ClCc1ccccc1CCl | inactive | 
CCCCCCCCCCCCCCC(Br)C(=O)O (stereo not given) |  | 163 µM (active)
